Test results from publication PMC11006913.

How the values were obtained:
Assay in all cases: PBM; 200 nM protein, PBS
Details in all cases: dsDNA, one strand shown
VENTX = target: T1, VENTX (Homo sapiens, UniProt O95231 78-163, R121Q)
T1 sequence: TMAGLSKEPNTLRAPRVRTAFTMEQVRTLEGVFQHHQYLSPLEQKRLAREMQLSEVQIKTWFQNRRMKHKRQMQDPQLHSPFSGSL

HOXA4 [1] = target: HOXA4 (Homo sapiens, UniProt Q00056 201-287, W262R)
HOXA7 [2] = target: HOXA7 (Homo sapiens, UniProt P31268 116-202)
HOXB6 [3] = target: HOXB6 (Homo sapiens, UniProt P17509 132-218, K202E)
Chain of HOXB6 (Homo sapiens, UniProt P17509 132-218, K202E) (P17509 132-218 K202E): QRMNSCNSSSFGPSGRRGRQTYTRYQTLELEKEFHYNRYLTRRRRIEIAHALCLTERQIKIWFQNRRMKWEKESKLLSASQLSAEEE

HOXA4 [4] = target: HOXA4 (Homo sapiens, UniProt Q00056 201-287)
Chain of HOXA4 (Homo sapiens, UniProt Q00056 201-287) (Q00056 201-287): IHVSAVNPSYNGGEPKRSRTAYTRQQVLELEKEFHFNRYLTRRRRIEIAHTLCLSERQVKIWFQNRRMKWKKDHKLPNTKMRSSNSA

VAX1 [5] = target: VAX1 (Homo sapiens, UniProt Q5SQQ9 86-172, T142I)
Chain of VAX1 (Homo sapiens, UniProt Q5SQQ9 86-172, T142I) (Q5SQQ9 86-172 T142I): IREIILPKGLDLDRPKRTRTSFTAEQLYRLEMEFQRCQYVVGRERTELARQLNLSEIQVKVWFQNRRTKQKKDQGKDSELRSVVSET

HOXA7 [6] = target: HOXA7 (Homo sapiens, UniProt P31268 116-202, W177C)
Chain of HOXA7 (Homo sapiens, UniProt P31268 116-202, W177C) (P31268 116-202 W177C): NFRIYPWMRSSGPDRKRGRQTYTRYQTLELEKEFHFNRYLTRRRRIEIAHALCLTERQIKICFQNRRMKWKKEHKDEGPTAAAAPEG

HOXA4 [7] = target: HOXA4 (Homo sapiens, UniProt Q00056 201-287, W262F)
Chain of HOXA4 (Homo sapiens, UniProt Q00056 201-287, W262F) (Q00056 201-287 W262F): as the sequence (Q00056 201-287) above, with W62F counted along it

VAX1 [8] = target: VAX1 (Homo sapiens, UniProt Q5SQQ9 86-172, K157R)
Chain of VAX1 (Homo sapiens, UniProt Q5SQQ9 86-172, K157R) (Q5SQQ9 86-172 K157R): as the sequence (Q5SQQ9 86-172 T142I) above, with I57T, K72R counted along it

HOXB6 [9] = target: HOXB6 (Homo sapiens, UniProt P17509 132-218)
Chain of HOXB6 (Homo sapiens, UniProt P17509 132-218) (P17509 132-218): as the sequence (P17509 132-218 K202E) above, with E71K counted along it

ALX4 [10] = target: ALX4 (Homo sapiens, UniProt Q9H161 200-286)
Chain of ALX4 (Homo sapiens, UniProt Q9H161 200-286) (Q9H161 200-286): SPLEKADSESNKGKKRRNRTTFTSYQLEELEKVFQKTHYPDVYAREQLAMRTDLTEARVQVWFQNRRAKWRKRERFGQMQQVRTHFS

PRRX1 [11] = target: PRRX1 (Homo sapiens, UniProt P54821 80-166, F113S)
Chain of PRRX1 (Homo sapiens, UniProt P54821 80-166, F113S) (P54821 80-166 F113S): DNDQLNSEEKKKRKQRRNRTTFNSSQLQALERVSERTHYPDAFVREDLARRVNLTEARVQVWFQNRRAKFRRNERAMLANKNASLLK

ALX4 [12] = target: ALX4 (Homo sapiens, UniProt Q9H161 200-286, Q225E)
Chain of ALX4 (Homo sapiens, UniProt Q9H161 200-286, Q225E) (Q9H161 200-286 Q225E): as the sequence (Q9H161 200-286) above, with Q26E counted along it

HOXA2 = HOXA2 (Homo sapiens, UniProt O43364 129-215, R185T)
Chain of HOXA2 (O43364 129-215 R185T): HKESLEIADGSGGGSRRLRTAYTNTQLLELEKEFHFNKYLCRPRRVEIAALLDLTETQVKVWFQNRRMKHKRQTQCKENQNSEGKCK

ALX1 [13] = target: ALX1 (Homo sapiens, UniProt Q15699 118-204, L144V)
Chain of ALX1 (Homo sapiens, UniProt Q15699 118-204, L144V) (Q15699 118-204 L144V): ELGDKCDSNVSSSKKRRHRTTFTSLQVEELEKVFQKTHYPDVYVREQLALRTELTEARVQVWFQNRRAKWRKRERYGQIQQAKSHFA

ALX1 [14] = target: ALX1 (Homo sapiens, UniProt Q15699 118-204, L144R)
Chain of ALX1 (Homo sapiens, UniProt Q15699 118-204, L144R) (Q15699 118-204 L144R): as the sequence (Q15699 118-204 L144V) above, with V27R counted along it

MSX2 = MSX2 (Homo sapiens, UniProt P35548 130-214)
Chain of MSX2 (P35548 130-214): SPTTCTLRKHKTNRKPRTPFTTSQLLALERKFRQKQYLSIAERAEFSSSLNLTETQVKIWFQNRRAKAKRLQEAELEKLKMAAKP

ALX1 [15] = target: ALX1 (Homo sapiens, UniProt Q15699 118-204)
Chain of ALX1 (Homo sapiens, UniProt Q15699 118-204) (Q15699 118-204): as the sequence (Q15699 118-204 L144V) above, with V27L counted along it

PRRX1 [16] = target: PRRX1 (Homo sapiens, UniProt P54821 80-166)
Chain of PRRX1 (Homo sapiens, UniProt P54821 80-166) (P54821 80-166): as the sequence (P54821 80-166 F113S) above, with S34F counted along it

Chain of HOXA7 (Homo sapiens, UniProt P31268 116-202) (P31268 116-202): as the sequence (P31268 116-202 W177C) above, with C62W counted along it
Chain of HOXA4 (Homo sapiens, UniProt Q00056 201-287, W262R) (Q00056 201-287 W262R): as the sequence (Q00056 201-287) above, with W62R counted along it

Row | Sequence | binding signal (VENTX) | binding signal (HOXA4 [1]) | binding signal (HOXA7 [2]) | binding signal (HOXB6 [3]) | binding signal (HOXA4 [4]) | binding signal (VAX1 [5]) | binding signal (HOXA7 [6]) | binding signal (HOXA4 [7]) | binding signal (VAX1 [8]) | binding signal (HOXB6 [9]) | binding signal (ALX4 [10]) | binding signal (PRRX1 [11]) | binding signal (ALX4 [12]) | binding signal (HOXA2) | binding signal (ALX1 [13]) | binding signal (ALX1 [14]) | binding signal (MSX2) | binding signal (ALX1 [15]) | binding signal (PRRX1 [16])
1 | ATTAATAG | 11.7 upbm affinity estimate (log intensity, higher = more binding, comparable within an allelic series) | 10.6 upbm affinity estimate (log intensity, higher = more binding, comparable within an allelic series) | 11.6 upbm affinity estimate (log intensity, higher = more binding, comparable within an allelic series) | 10.1 upbm affinity estimate (log intensity, higher = more binding, comparable within an allelic series) | 13.6 upbm affinity estimate (log intensity, higher = more binding, comparable within an allelic series) | 12.5 upbm affinity estimate (log intensity, higher = more binding, comparable within an allelic series) | 9.03 upbm affinity estimate (log intensity, higher = more binding, comparable within an allelic series) | 11.3 upbm affinity estimate (log intensity, higher = more binding, comparable within an allelic series) | 12.4 upbm affinity estimate (log intensity, higher = more binding, comparable within an allelic series) | 12 upbm affinity estimate (log intensity, higher = more binding, comparable within an allelic series) |  |  |  |  |  |  |  |  | 
2 | CAATTAAC | 12.2 upbm affinity estimate (log intensity, higher = more binding, comparable within an allelic series) | 10.6 upbm affinity estimate (log intensity, higher = more binding, comparable within an allelic series) | 11.5 upbm affinity estimate (log intensity, higher = more binding, comparable within an allelic series) | 9.99 upbm affinity estimate (log intensity, higher = more binding, comparable within an allelic series) | 13.9 upbm affinity estimate (log intensity, higher = more binding, comparable within an allelic series) | 12.8 upbm affinity estimate (log intensity, higher = more binding, comparable within an allelic series) | 8.75 upbm affinity estimate (log intensity, higher = more binding, comparable within an allelic series) | 11.6 upbm affinity estimate (log intensity, higher = more binding, comparable within an allelic series) | 13 upbm affinity estimate (log intensity, higher = more binding, comparable within an allelic series) | 12 upbm affinity estimate (log intensity, higher = more binding, comparable within an allelic series) | 14 upbm affinity estimate (log intensity, higher = more binding, comparable within an allelic series) | 11.3 upbm affinity estimate (log intensity, higher = more binding, comparable within an allelic series) | 13.5 upbm affinity estimate (log intensity, higher = more binding, comparable within an allelic series) | 13.1 upbm affinity estimate (log intensity, higher = more binding, comparable within an allelic series) | 11.8 upbm affinity estimate (log intensity, higher = more binding, comparable within an allelic series) | 11.5 upbm affinity estimate (log intensity, higher = more binding, comparable within an allelic series) | 14 upbm affinity estimate (log intensity, higher = more binding, comparable within an allelic series) | 12.5 upbm affinity estimate (log intensity, higher = more binding, comparable within an allelic series) | 13.4 upbm affinity estimate (log intensity, higher = more binding, comparable within an allelic series)
3 | ACTAATTG | 12.3 upbm affinity estimate (log intensity, higher = more binding, comparable within an allelic series) | 10.5 upbm affinity estimate (log intensity, higher = more binding, comparable within an allelic series) |  |  | 13.7 upbm affinity estimate (log intensity, higher = more binding, comparable within an allelic series) | 13 upbm affinity estimate (log intensity, higher = more binding, comparable within an allelic series) |  | 11.4 upbm affinity estimate (log intensity, higher = more binding, comparable within an allelic series) | 13.3 upbm affinity estimate (log intensity, higher = more binding, comparable within an allelic series) |  | 13.9 upbm affinity estimate (log intensity, higher = more binding, comparable within an allelic series) | 11.2 upbm affinity estimate (log intensity, higher = more binding, comparable within an allelic series) | 13.4 upbm affinity estimate (log intensity, higher = more binding, comparable within an allelic series) | 13.2 upbm affinity estimate (log intensity, higher = more binding, comparable within an allelic series) | 11.9 upbm affinity estimate (log intensity, higher = more binding, comparable within an allelic series) | 11.5 upbm affinity estimate (log intensity, higher = more binding, comparable within an allelic series) | 14 upbm affinity estimate (log intensity, higher = more binding, comparable within an allelic series) | 12.6 upbm affinity estimate (log intensity, higher = more binding, comparable within an allelic series) | 13.3 upbm affinity estimate (log intensity, higher = more binding, comparable within an allelic series)
4 | CCTAATTA | 12.6 upbm affinity estimate (log intensity, higher = more binding, comparable within an allelic series) | 10.7 upbm affinity estimate (log intensity, higher = more binding, comparable within an allelic series) | 11.8 upbm affinity estimate (log intensity, higher = more binding, comparable within an allelic series) | 10 upbm affinity estimate (log intensity, higher = more binding, comparable within an allelic series) | 14.2 upbm affinity estimate (log intensity, higher = more binding, comparable within an allelic series) | 13.9 upbm affinity estimate (log intensity, higher = more binding, comparable within an allelic series) | 8.85 upbm affinity estimate (log intensity, higher = more binding, comparable within an allelic series) | 12.3 upbm affinity estimate (log intensity, higher = more binding, comparable within an allelic series) | 14.1 upbm affinity estimate (log intensity, higher = more binding, comparable within an allelic series) | 12.1 upbm affinity estimate (log intensity, higher = more binding, comparable within an allelic series) | 14.5 upbm affinity estimate (log intensity, higher = more binding, comparable within an allelic series) | 11.6 upbm affinity estimate (log intensity, higher = more binding, comparable within an allelic series) | 14.1 upbm affinity estimate (log intensity, higher = more binding, comparable within an allelic series) | 14 upbm affinity estimate (log intensity, higher = more binding, comparable within an allelic series) | 12.2 upbm affinity estimate (log intensity, higher = more binding, comparable within an allelic series) | 11.8 upbm affinity estimate (log intensity, higher = more binding, comparable within an allelic series) | 14.1 upbm affinity estimate (log intensity, higher = more binding, comparable within an allelic series) | 12.9 upbm affinity estimate (log intensity, higher = more binding, comparable within an allelic series) | 13.6 upbm affinity estimate (log intensity, higher = more binding, comparable within an allelic series)
